Values without a mark were called inactive. For some of these results: Results with a measured potency or affinity are listed apart. Calls of active or inactive are those of the source. Unless noted, no rule for the calls is given here.
Tests used:
[1] = antimalarial activity against Dd2 strain (AID 2302;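 active = growth inhibition above 50% at the single 2 µM test dose, taken to imply half-maximal potency below 2 µM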;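 also: 0% = DMSO untreated growth and 100% = chloroquine plus artemisinin killed control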); details: P. falciparum Dd2 in RBCs, LDH growth readout, 72 h; at 2 µM; active compounds read high
[2] = HepG2 cytotoxicity, primary screen, cytotoxicity control for P. falciparum antimalarial project, cell-based, ATP luminescence (AID 2303;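 active = inhibition above 50%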;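 also: 0% = DMSO wells and 100% = digitonin-killed cells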); details: HepG2 viability, 24-48 h, at 10 µM, active compounds read high
[3] = biological target: L-lactate dehydrogenase (Plasmodium falciparum (isolate CDC / Honduras)) (UniProt Q27743); test: PfLDH activity inhibition – cell lysate, 3D7 strain, counter-screen for P. falciparum growth inhibition project (AID 2304);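 also: 0% = vehicle and 100% = reference inhibitor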; details: P. falciparum 3D7 crude extract, LDH APAD/NBT absorbance; at 2 µM; active compounds read high
[4] = inhibition of 3D7 malaria parasite growth – strain 3D7 (AID 2306);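 also: 0% = DMSO wells and 100% = chloroquine plus artemisinin control wells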; details: P. falciparum 3D7 erythrocytic growth, LDH absorbance, 72 h; at 2 µM; active compounds read high
[5] = biological target: Calcium-dependent protein kinase 1 (Plasmodium falciparum (isolate 3D7)) (UniProt P62344); test: PfCDPK1 kinase inhibitors, biochemical, TCAMS library (AID 1159585; cut-off not given, nearly all actives have IC50 up to about 0.98 µM;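 also: inhibitors leave more ATP so luminescence rises with inhibition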); details: recombinant PfCDPK1, Kinase-Glo ATP depletion luminescence
[6] = biological target: Plasmodium falciparum protein kinase 6 (PK6, PF3D7_1337100) (UniProt Q8IDW1); test: PfPK6 kinase inhibitors, biochemical, TCAMS library (AID 1159586); details: recombinant PfPK6, Kinase-Glo ATP depletion luminescence
[7] = biological target: Protein kinase 7 (PK7), Plasmodium falciparum 3D7 (PF3D7_0213400) (UniProt Q7YTF7); test: inhibition of Plasmodium PK7 catalytic activity – biochemical, TCAMS antimalarial set, Kinase-Glo luminescence (AID 1159587); details: recombinant PfPK7, Kinase-Glo ATP depletion luminescence
[8] = biological target: Calcium-dependent protein kinase 4 (Plasmodium falciparum (isolate 3D7)) (UniProt Q8IBS5); test: PfCDPK4 kinase inhibitors, biochemical, TCAMS library (AID 1159588; cut-off not given, nearly all actives have IC50 up to about 0.91 µM); details: recombinant PfCDPK4, Kinase-Glo ATP depletion luminescence
Chain of Calcium-dependent protein kinase 4 (Plasmodium falciparum (isolate 3D7)) (Q8IBS5 whole entry, looked up): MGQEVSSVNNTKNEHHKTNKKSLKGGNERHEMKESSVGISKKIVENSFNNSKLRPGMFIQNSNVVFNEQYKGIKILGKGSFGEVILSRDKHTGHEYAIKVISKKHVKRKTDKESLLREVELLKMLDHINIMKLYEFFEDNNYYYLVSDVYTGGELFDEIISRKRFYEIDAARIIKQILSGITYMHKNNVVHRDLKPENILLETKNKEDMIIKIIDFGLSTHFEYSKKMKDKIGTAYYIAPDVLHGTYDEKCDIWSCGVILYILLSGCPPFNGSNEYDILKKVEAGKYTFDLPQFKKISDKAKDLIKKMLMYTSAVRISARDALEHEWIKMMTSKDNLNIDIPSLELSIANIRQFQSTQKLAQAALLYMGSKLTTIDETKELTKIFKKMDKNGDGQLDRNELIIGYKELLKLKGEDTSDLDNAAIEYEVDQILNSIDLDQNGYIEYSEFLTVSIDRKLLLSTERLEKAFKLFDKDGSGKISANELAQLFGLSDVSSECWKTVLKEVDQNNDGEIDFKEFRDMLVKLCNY

Chain of L-lactate dehydrogenase (Plasmodium falciparum (isolate CDC / Honduras)) (Q27743 whole entry, looked up): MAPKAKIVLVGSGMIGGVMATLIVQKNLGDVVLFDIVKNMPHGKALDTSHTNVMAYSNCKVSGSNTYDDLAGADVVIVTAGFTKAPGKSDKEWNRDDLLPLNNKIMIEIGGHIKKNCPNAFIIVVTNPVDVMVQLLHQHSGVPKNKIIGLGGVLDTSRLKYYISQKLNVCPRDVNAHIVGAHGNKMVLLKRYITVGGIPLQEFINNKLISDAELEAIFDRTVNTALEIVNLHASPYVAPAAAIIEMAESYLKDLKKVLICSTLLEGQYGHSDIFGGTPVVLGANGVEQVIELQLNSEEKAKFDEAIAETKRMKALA
Chain of Plasmodium falciparum protein kinase 6 (PK6, PF3D7_1337100) (Q8IDW1 1-305): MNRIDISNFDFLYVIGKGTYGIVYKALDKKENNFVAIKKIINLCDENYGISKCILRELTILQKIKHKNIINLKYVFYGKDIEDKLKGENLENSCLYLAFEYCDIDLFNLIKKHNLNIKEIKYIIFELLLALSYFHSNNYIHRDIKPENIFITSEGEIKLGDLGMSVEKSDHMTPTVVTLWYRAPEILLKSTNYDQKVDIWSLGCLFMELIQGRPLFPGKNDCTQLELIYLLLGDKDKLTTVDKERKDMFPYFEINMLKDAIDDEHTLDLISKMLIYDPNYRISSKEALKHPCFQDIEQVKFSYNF
Chain of Protein kinase 7 (PK7), Plasmodium falciparum 3D7 (PF3D7_0213400) (Q7YTF7 1-343): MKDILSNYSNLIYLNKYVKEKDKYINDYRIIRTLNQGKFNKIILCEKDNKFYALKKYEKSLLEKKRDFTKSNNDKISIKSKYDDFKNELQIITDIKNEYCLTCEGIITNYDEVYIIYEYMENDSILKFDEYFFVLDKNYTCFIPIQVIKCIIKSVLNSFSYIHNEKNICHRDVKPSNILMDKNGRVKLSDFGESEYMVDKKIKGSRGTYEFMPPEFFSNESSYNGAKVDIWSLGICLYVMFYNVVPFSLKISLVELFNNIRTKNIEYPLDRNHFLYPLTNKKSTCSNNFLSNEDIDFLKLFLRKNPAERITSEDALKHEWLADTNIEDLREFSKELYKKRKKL
Chain of Calcium-dependent protein kinase 1 (Plasmodium falciparum (isolate 3D7)) (P62344 whole entry, looked up): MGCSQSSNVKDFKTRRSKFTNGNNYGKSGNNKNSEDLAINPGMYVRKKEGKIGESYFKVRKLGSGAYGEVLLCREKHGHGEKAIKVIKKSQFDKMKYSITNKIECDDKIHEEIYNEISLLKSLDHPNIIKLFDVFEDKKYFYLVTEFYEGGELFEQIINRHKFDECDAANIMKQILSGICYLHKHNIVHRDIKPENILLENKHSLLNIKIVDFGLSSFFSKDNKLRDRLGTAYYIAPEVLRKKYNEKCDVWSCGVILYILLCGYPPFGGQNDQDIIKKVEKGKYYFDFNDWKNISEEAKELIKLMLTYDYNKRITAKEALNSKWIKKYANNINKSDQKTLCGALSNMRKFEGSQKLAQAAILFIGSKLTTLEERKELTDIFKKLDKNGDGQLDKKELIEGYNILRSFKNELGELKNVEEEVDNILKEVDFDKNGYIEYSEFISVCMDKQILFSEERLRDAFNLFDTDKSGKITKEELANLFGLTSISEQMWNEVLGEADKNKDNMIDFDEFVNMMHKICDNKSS

SMILES | growth inhibition [1] | inhibition [2] | inhibition [3] | growth inhibition [4] | outcome [5] | outcome [6] | outcome [7] | outcome [8]
CC(C)(CNCc1ccc(C(F)(F)F)cc1)c1nc(-c2ccc(Cl)c(O)c2)c(-c2ccncc2)[nH]1 | 98% (active) | 42% | -1% | 101% (active) | inactive | inactive | inactive | inactive
CC(C)CCN1CCC(Oc2ccc(NC(=O)c3ccco3)cc2Cl)CC1 | 93% (active) | 1% | 3% | 95% (active) | inactive | inactive | inactive | inactive
c1ccc2c(Nc3ccc(OCCOCCOc4ccc(Nc5c6ccccc6nc6ccccc56)cc4)cc3)c3ccccc3nc2c1 | 97% (active) | 38% | 7% | 101% (active) | inactive | inactive | inactive | inactive
CN(CCON1C(N)=NC(N)=NC1(C)C)c1ccccc1 | 93% (active) | 64% (active) | 1% | 97% (active) | inactive | inactive | inactive | inactive
CCOc1cc(C(=O)NCCCN2CCCCC2C)ccc1-c1nc2ccc(Cl)cc2[nH]1 (stereo not drawn) | 0% | 2% | -2% | 89% (active) | inactive | inactive | inactive | inactive
COc1ccc(CNC(=O)c2cnc3cc(-c4c(C)noc4C)ccc3c2Nc2ccccc2C(C)(C)C)cc1 | 69% (active) | 9% | 0% | 99% (active) | inactive | inactive | inactive | inactive
OC1(Cc2ccccc2)CCN(Cc2cccc(-c3c[nH]c4nc(NC5CCCC5)ncc34)c2)CC1 | 35% | 45% | 4% | 96% (active) | inactive | inactive | inactive | inactive
O=C(Nc1cc(C(F)(F)F)cc(C(F)(F)F)c1)NC(CCCN1CCC2(CC1)OCc1ccccc12)c1ccc(Cl)c(Cl)c1 (stereo not drawn) | 87% (active) | 26% | 2% | 94% (active) | inactive | inactive | inactive | inactive
O=C(NCc1cccc2ccccc12)[C@@H]1CCCN1C(=O)c1ccc(O)c(-c2ccc(Cl)c(Cl)c2)c1 | 71% (active) | -4% | 2% | 98% (active) | inactive | inactive | inactive | inactive
O=C(Nc1ccc(Cl)cc1)c1ccc(CN2CCCN(Cc3ccsc3)CC2)cc1 | 1% | 48% | 4% | 88% (active) | inactive | inactive | inactive | inactive
Cc1[nH]cnc1Cc1ccc2c(c1O)c1ccccc1n2C | 16% | 9% | -2% | 90% (active) | inactive | inactive | inactive | inactive
Cc1ccc(NC(=O)c2cn(-c3ccccc3)nc2-c2ccc(F)cc2)cc1[N+](=O)[O-] | 38% | 6% | 8% | 92% (active) | inactive | inactive | inactive | inactive
COc1cc(N)cc2sc(N)nc12 | 99% (active) | 0% | -2% | 99% (active) | inactive | inactive | inactive | inactive
COc1cc2nc(N3CCC(CNCc4ccc(-c5ccc(C(F)(F)F)cc5)cc4)CC3)nc(N)c2cc1OC | 100% (active) | 99% (active) | -4% | 99% (active) | inactive | inactive | inactive | inactive
CC1=C(C(=O)OC(C)C)C(c2ccccc2Cl)C2=C(CC(c3ccccc3)CC2=O)N1 (stereo not drawn) | 84% (active) | 15% | 1% | 93% (active) | inactive | inactive | inactive | inactive
O=C(Cn1cnc2c(nnn2Cc2ccccc2F)c1=O)Nc1ccc2c(c1)OCCO2 | 1% | -6% | -2% | 86% (active) | inactive | inactive | inactive | inactive
O=c1cc(NCCCNCc2cccc(Oc3ccccc3)c2)[nH]c2ccccc12 | 67% (active) | -4% | -1% | 93% (active) | inactive | inactive | inactive | inactive
CCCc1c(C(=O)Nc2ccc3c(c2)CCN(C2CCC2)CC3)cnn1-c1ccc(Cl)cc1 | 12% | 64% (active) | 2% | 92% (active) | inactive | inactive | inactive | inactive
O=C(NCCCCCCNCc1ccc(-c2ccccc2)cc1)Nc1ccc(Cl)c(Cl)c1 | 2% | 14% | -1% | 90% (active) | inactive | inactive | inactive | inactive
c1ccc(-c2[nH]c3ccccc3c2CN2CCC(N3CCCCC3)CC2)nc1 | 82% (active) | 13% | -3% | 101% (active) | inactive | inactive | inactive | inactive
Nc1ccc(-c2ccc3ccnc(N)c3c2)cn1 | 100% (active) | 43% | 3% | 101% (active) | inactive | inactive | inactive | inactive

SMILES | growth inhibition [1] | inhibition [2] | inhibition [3] | growth inhibition [4] | outcome [5] | outcome [6] | outcome [7] | outcome [8]
Clc1ccccc1CN1CCC(NCc2cccc(-n3ccnc3)c2)CC1 | 43% | 6% | -3% | 101% (active) | inactive | inactive | inactive | inactive
O=C(C=Cc1ccc(Cl)c(Cl)c1)NCCCCCN1CCCC(CCCNC(=O)c2cccs2)C1 (stereo not drawn) | 0% | 24% | 1% | 89% (active) | inactive | inactive | inactive | inactive
Cc1ccc(C)c(CC(=O)N2CCC(n3c(C)nc4ccc(F)cc43)CC2)c1 | 99% (active) | -2% | 1% | 100% (active) | inactive | inactive | inactive | inactive
O=C(Cc1ccsc1)NCC(c1ccccc1Cl)c1c[nH]c2ccccc12 (stereo not drawn) | 71% (active) | 0% | -1% | 86% (active) | inactive | inactive | inactive | inactive
CCOc1ccccc1CNc1nccc(NCCc2cn(C)c3ccccc23)n1 | 62% (active) | 27% | -4% | 98% (active) | inactive | inactive | inactive | inactive
COc1ccc2c(NCCc3ccccc3)cc(-c3ccccc3)nc2c1 | 1% | 13% | 2% | 98% (active) | inactive | inactive | inactive | inactive
Cc1ccc(S(=O)(=O)N2CCCN(C(=O)c3cc(-c4ccccc4)n[nH]3)CC2)cc1 | 93% (active) | 11% | -2% | 96% (active) | inactive | inactive | inactive | inactive
CC(NCC(O)Cn1c2ccccc2c2ccccc21)c1ccccc1 (stereo not drawn) | 85% (active) | 37% | 9% | 96% (active) | inactive | inactive | inactive | inactive
CC1CCCN(S(=O)(=O)c2cc(Br)cc3c2N(C(=O)C2CC2)CC3)C1 (stereo not drawn) | 70% (active) | -14% | -3% | 83% (active) | inactive | inactive | inactive | inactive
O=C(Nc1cccc(-c2cccc(-c3nc4ccc(C(F)(F)F)cc4[nH]3)c2)c1)c1cccnc1Cl | 58% (active) | 56% (active) | 1% | 95% (active) | inactive | inactive | inactive | inactive
CN(C)Cc1ccc(CN2CCN(CCOc3ccc(-c4ccc(Cl)cc4)cc3)CC2)o1 | 21% | 75% (active) | -1% | 90% (active) | inactive | inactive | inactive | inactive
O=C(/C=C/c1ccc(Cl)c(Cl)c1)NCCCCCN1CCC(NC(=O)Nc2ccc3c(c2)OCO3)CC1 | 5% | 12% | 6% | 103% (active) | inactive | inactive | inactive | inactive
CCCCCCCC1CC(CC(=O)Nc2ccnc3ccc(OC)cc23)CN1 (stereo not drawn) | 58% (active) | 22% | -2% | 90% (active) | inactive | inactive | inactive | inactive
CC(C)NCc1cccc(-c2cccc(NC(=O)c3cccc(Cl)c3)c2)c1 | 38% | 36% | -10% | 98% (active) | inactive | inactive | inactive | inactive
COC(=O)c1ccc(NC(=O)Nc2cccc(CCNCc3ccccc3)c2)cc1 | 10% | 2% | 6% | 96% (active) | inactive | inactive | inactive | inactive
Cc1nc(-c2cccc(C(F)(F)F)c2)n2nc(Nc3ccc(OCCN4CCCC4)cc3)ncc12 | 29% | 30% | -3% | 99% (active) | inactive | inactive | inactive | inactive
COCc1ccc(CN2CCC(C(=O)Nc3ccc(-c4nc5ccccc5[nH]4)cc3)CC2)o1 | 13% | 13% | -5% | 97% (active) | inactive | inactive | inactive | inactive
CN1CCN(c2ccnc3ccc(NC(=O)c4ccc(Cl)c(Cl)c4)cc23)CC1 | 64% (active) | 4% | 2% | 100% (active) | inactive | inactive | inactive | inactive
O=C(NCc1ccc(F)cc1)Nc1ccc(-c2cccc(-c3nc4ccc(C(F)(F)F)cc4[nH]3)c2)cc1 | 92% (active) | 41% | 3% | 101% (active) | inactive | inactive | inactive | inactive
C=CCC(C(=O)Nc1ccnc2ccc(OC)cc12)C1CCN(CCCCCCC)CC1 (stereo not drawn) | 84% (active) | 20% | -7% | 86% (active) | inactive | inactive | inactive | inactive
